The values below come from PubChem BioAssay AID651871 (Sanford-Burnham Center for Chemical Genomics, 2012).

Several values for one entry are separate records, joined by “and”; a condition that tells them apart may be missing. Equal entries are not always repeated.

For this assay, the system named is H9c2. The assay is described as follows: cardiomyocyte survival under oxidative or metabolic stress – cell-based, panel, H9c2 and HL-1, ATP luminescence, set 2, SAR follow-up (AID 651871).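 Also: cells exposed to stressor for 2 h before ATP readout; reference of the scale not given here.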 Particulars: H9c2/HL-1 cardiomyocytes, 2-deoxyglucose stress, with 2-deoxyglucose; run 6, at 79 µM (top of the series).
On to `COc1ccc2nc(-c3cc(OC)c(OC)c(OC)c3)cc(C(=O)NCC(=O)Nc3ccc(C(C)=O)cc3)c2c1`, for which the activity (protection/inhibition) was 91.5%.
Take `CCOC(=O)c1cccc(NC(=O)CNC(=O)c2cc(-c3cc(OC)c(OC)c(OC)c3)nc3ccccc23)c1`: the activity (protection/inhibition) is 73.8%.
For the molecule `COc1ccc2c(c1OC)C(=O)N1c3ccccc3C(=O)N(Cc3cccc(Cl)c3Cl)C21` (stereo not drawn), the activity (protection/inhibition) was 104% and 66.4% and -6.1%.
